The results in this text go back to PubChem BioAssay.

The assay is described as follows: compounds binding Alexa647 anti-His antibody – biochemical, small-molecule microarray, 635 nm fluorescence, artefact control for SMM control protein annotation, primary screen (AID 1128).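 Further: score merges feature fluorescence with signal-to-noise for each printed compound spot.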 To be noted: higher = more signal.
Molecule `CCOC(=O)C1=NO[C@@]2(C=C(Br)C3(OCCCO3)[C@H]3O[C@H]32)C1` gave a composite z-score of 0.968.
Then `C#CCCCON=C1C[C@@H](O)[C@@H](O)[C@@H]2[C@@H]3C(=O)N(C(C)(C)C)C(=O)[C@@H]3CC[C@H]12`, with 0.0217.
Then `CO[C@@H]1COC(=O)[C@@H](C)COC(=O)[C@@H](C)NC(=O)CC=C[C@@H]1C`, with 0.548; and `COC(=O)CC=C[C@@H](C)[C@@H](C=NO[C@H](C)c1cn([C@H](CO)Cc2ccccc2)nn1)NS(=O)(=O)c1ccc(C)cc1`, with 2.47.
The same measure for `O=C(C=Cc1ccc2c(c1)OCO2)c1ccc(F)cc1`: 0.877.
`CCOC(=O)[C@H](CC(C)C)NC(=O)CCC1CC(OC(=O)NCc2cccc3ccccc23)CC2(CCCC(COC(=O)NCCOC)O2)O1` (stereo partly specified) gave a composite z-score of 0.427.
The same measure for `C[C@@H]1C=CCC(=O)OC[C@H]2O[C@@H](C=C[C@@H]2O)[C@H](C)C=CCC(=O)OC1`: 0.341; for `CCOC(=O)[C@H](CC(C)C)NC(=O)CCC1CC(OC(=O)NCc2cccc3ccccc23)CC2(CCCC(COC(=O)NCCCN3CCCC3=O)O2)O1` (stereo partly specified): 0.551; for `CSCC[C@@H]1NC(=O)CC=C[C@@H](C)COC(=O)[C@@H](C)COC1=O`: -0.888.
Then `COc1ccc(O[C@H]2C=C[C@@H](c3ccccc3)O[C@@H]2CON=C(C)CCN2CCc3nc(-c4ccccc4)c(-c4ccccc4)cc3C2)cc1`, with 1.38; and `C=COC[C@@H]1CN2[C@@H](CC[C@@H](C)[C@@H]2c2ccc(Br)cc2)C(=O)O1`, with -0.559; and `COC(=O)CC=C[C@@H](C)[C@@H](C=NOCC[C@@H]1C=C[C@H](OC(C)=O)[C@@H](COC(C)=O)O1)NS(=O)(=O)c1ccc(C)cc1`, with 2.34.
The same measure for `CCc1cc2c(nc1CC)CCN(CCC(C)=NOC[C@H]1O[C@H](c3ccccc3)C=C[C@@H]1Oc1ccc(OC)cc1)C2`: 0.287; for `CC(C)CON=C1C[C@@H](O)[C@@H](O)[C@@H]2[C@@H]3C(=O)N(C4CCCCC4)C(=O)[C@@H]3CC[C@@H]12`: 0.889; for `CCN1C(=O)[C@H]2[C@H]3[C@H](O)[C@H](O)CC(=O)[C@@H]3CC[C@H]2C1=O`: 0.562.
For the molecule `COC(=O)C1=C(C)N(Cc2ccccc2)[C@]23O[C@](C(=O)OC)(C(=O)N2[C@@H]1c1ccccc1)C(C(=O)OC)=C3C(=O)OC`, the composite z-score was determined as 0.686.
Then `CC(C)=NO[C@H](C)c1cn([C@H](CO)Cc2ccccc2)nn1`, with 1.28; and `CON=Cc1ccc(C(=O)N2[C@H](c3ccc(C)cc3)[C@@H](C)CC[C@H]2C(=O)OC)cc1`, with 2.72.
As to `CCN1C(=O)[C@@H]2[C@H]3C(=CC[C@@H]2C1=O)C1(OCCCO1)[C@H]1O[C@H]1[C@H]3O`, the composite z-score was determined as 0.841.
The same measure for `O=C(NN=C1C[C@@H](O)[C@@H](O)[C@@H]2[C@@H]3C(=O)N(C[C@@H]4CCCO4)C(=O)[C@@H]3CC[C@@H]12)OCc1ccccc1`: -0.391.
`CC(CCN1CCc2nc(-c3ccccc3)c(-c3ccccc3)cc2C1)=NOC[C@@H](O)COCc1ccco1`: the composite z-score is 0.567.
As for `O=C1[C@H]2[C@H]3[C@H](O)[C@H](O)CC(=NO[C@@H]4O[C@H](CO)[C@@H](O)[C@H](O)[C@H]4O)[C@H]3CC[C@H]2C(=O)N1c1cccc(Oc2ccccc2)c1`, the composite z-score came out at 1.25.
Then `O=C1C[C@@H](O)[C@@H](O)[C@@H]2[C@@H]3C(=O)N(Cc4ccc5c(c4)OCO5)C(=O)[C@@H]3CC[C@H]12`, with 0.324.
For `COC(=O)[C@@H]1CC[C@@H](C)[C@H](c2ccc(Br)cc2)N1`, the composite z-score is 0.949.
Then `CCOC(=O)[C@H](CC(C)C)NC(=O)CCC1CC(OC(=O)NCCc2ccc(F)cc2)CC2(CCCC(COC(=O)NCC(c3ccccc3)c3ccccc3)O2)O1` (stereo partly specified), with 0.59; and `COC(=O)[C@H](C)NC(=O)CCC1CC(OC(=O)NCc2ccc3c(c2)OCO3)CC2(CCCC(COC(=O)NCc3cccc(C(F)(F)F)c3)O2)O1` (stereo partly specified), with 0.0275; and `CC(C)=CCCC(C)=CCON=C1C[C@@H](O)[C@@H](O)[C@@H]2[C@@H]3C(=O)N(C(C)(C)C)C(=O)[C@@H]3CC[C@@H]12`, with 0.696.
In turn, `Cc1ccc(S(=O)(=O)NC(CCc2ccccc2)CC(=O)C(C)(C)C)cc1` (stereo unspecified) returned a composite z-score of 0.569.
The same measure for `C#CCCCON=C1C[C@@H](O)[C@@H](O)[C@@H]2[C@@H]3C(=O)N(c4ccc(F)cc4F)C(=O)[C@@H]3CC[C@H]12`: 0.968; for `COC(=O)[C@H](C)NC(=O)CCC1CC(OC(=O)NCc2ccc3c(c2)OCO3)CC2(CCCC(COC(=O)NCCc3ccccc3OC)O2)O1` (stereo partly specified): 0.911.
`CCCCC#C[C@@H]1C=C[C@H](Oc2ccc(C(=O)OC)cc2)[C@@H](COC(=O)OCC)O1` registered a composite z-score of 0.516.
